Screening results (PubChem)
Rab9 prom act: activates the Rab9 promoter; 2.8% of 320,000 active; Potency, µM (titrated, usually from 9.22 µM), usual class: activators; Huh7 Rab9 promoter-luciferase reporter, luminescence, 24 h; AID 485297; note: nearly all actives have a fitted effect of over 60% in size
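Huh7 cells stably carrying a Rab9 promoter-luciferase reporter, 1500 cells per well in OP-MEM I with 10% FBS, treated with compound 24 hours at 37C. Luciferase activity read by luminescence after 10 minutes with Amplite reagent.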
FLuc modulator: counter-screen for miR-21 project: firefly luciferase inhibitors or activators; Potency, µM (titrated, usually from 57.5 µM), most hits filed as inhibitors; purified FLuc, Km substrates, luminescence inhibition; AID 588342; P08659; 6.9% of 360,000 active; note: nearly all actives have a fitted effect of over 55% in size
Target sequence (P08659 whole entry, looked up): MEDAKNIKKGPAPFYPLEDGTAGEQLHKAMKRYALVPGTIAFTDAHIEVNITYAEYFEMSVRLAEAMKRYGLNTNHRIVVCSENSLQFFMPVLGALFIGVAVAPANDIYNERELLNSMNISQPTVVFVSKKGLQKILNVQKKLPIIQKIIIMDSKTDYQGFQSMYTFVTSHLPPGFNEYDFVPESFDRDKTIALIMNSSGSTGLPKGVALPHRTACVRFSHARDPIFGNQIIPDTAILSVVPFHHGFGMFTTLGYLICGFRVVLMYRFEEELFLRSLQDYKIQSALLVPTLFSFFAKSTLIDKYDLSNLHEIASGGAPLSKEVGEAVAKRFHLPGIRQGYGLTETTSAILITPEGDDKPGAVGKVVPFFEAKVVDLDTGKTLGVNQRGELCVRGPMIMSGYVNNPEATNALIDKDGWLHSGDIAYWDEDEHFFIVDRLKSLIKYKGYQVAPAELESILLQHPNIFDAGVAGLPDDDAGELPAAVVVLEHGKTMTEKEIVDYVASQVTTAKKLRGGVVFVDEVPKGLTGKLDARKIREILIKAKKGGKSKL
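Biochemical qHTS of compounds, final roughly 60 µM downward over six points, against 10 nM purified firefly luciferase using Km concentrations of substrates (10 uM D-luciferin, 10 uM ATP) in Tris acetate pH 7.5 buffer; luminescence output.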
SMN2 splice enh: enhancers of SMN2 splice variant expression. Potency, µM (series often up to 46.1 µM), hits mostly activators. AID 1458. HEK293 SMN2-luciferase splicing reporter, luminescence, 30-36 h. 2.8% of 210,000 active; note: nearly all actives have a fitted effect of over 55% in size
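qHTS luciferase splicing reporter: luminescence rises when SMN2 exon 7 is included in transfected HEK293 cells. Compound exposure lasted 30-36 h at 37C, with 4.5 mM final sodium butyrate as control, followed by a ONE-Glo read.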
NPC1 promoter act: activates the NPC1 promoter; Huh7 NPC1 promoter luciferase reporter, 24 h; Potency, µM (series often up to 9.22 µM), hits mostly activators; 2.4% of 320,000 active; AID 485313; note: nearly all actives have a fitted effect of over 60% in size
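NPC1 promoter–luciferase Huh7 cells; 24 h compound; luminescence.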
ELG1 genotoxic: genotoxicity induction in ELG1-luciferase HEK293T cells; HEK293T ELG1-luciferase reporter, luminescence, 16 h; Potency, µM (series often up to 46 µM), most hits filed as activators; 1.3% of 330,000 active; AID 504466; note: nearly all actives have a fitted effect of over 60% in size
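HEK293T cells expressing luciferase-tagged ELG1 were treated with compound or DMSO for 16 hr at 37°C. Luciferase activity was then read after 30 min with ONE-Glo at room temperature; rising signal flags genetic stress.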
Numbers stand for hits; n = inactive; u = inconclusive; x = not tested or not shown; ! = a repeat was not active; [ ] = dose if it differs, or a comment. A selection: hits, their analogues and other compounds. The true share with any hit is near 7.5%. Calls come from the whole dose curve; as a rule, active = well fitted curve in the direction sought with a large enough effect; inconclusive = small, poorly fitted or top-dose-only effect, or another doubt; inactive = no such curve, though single readings can be large; an effect the other way counts as inactive or inconclusive.

SMILES	Rab9 prom act	FLuc modulator	SMN2 splice enh	NPC1 promoter act	ELG1 genotoxic
Cc1ccccc1C(=O)Nc1cc2c(cc1N1CCOCC1)n(C)c(=O)n2C	x	n	n	x	x
CCOc1cc(/C=N/NC(=O)c2nn(C)cc2Br)ccc1OCc1ccccc1Cl	n	u	n	n	n
CSC1=N/C(=C\c2ccc(C)cc2)C(=O)S1	n	u	n	n	n
CNc1nnc(-c2ccc(OC)cc2)s1	3.2µM	12µM	13µM	2.8µM	16µM
COc1cc(OC)cc(C(=O)N/N=C/c2ccc(OC)c(COc3ccc(F)cc3)c2)c1	n	n	n	n	n
CCC(=O)C1CCCN(C(=O)CCc2nnc(-c3ccc(C(C)=O)s3)o2)C1 (configuration not stated)	u	11µM	x	u	u
CSc1c(-c2ccccn2)c(N)nn1C(=O)C1CCC1	n	u	x	n	n
CSc1ccccc1NC(=O)CN(C)C(=O)Cc1c[nH]c2ccccc12	n	n	x	n	n
O=C(/C=C/c1ccccc1)NCCc1ccccc1	n	19µM	x	n	20.6µM
CCn1c(=O)c2c(n3c(=S)[nH]nc13)-c1ccccc1CC21CCCCC1	n	15µM	n	n	n
O=S(=O)(c1cccc(-c2nc3n(n2)Cc2ccccc2-3)c1)N1CCCCC1	n	u	n	n	n
O=C(O)CCC(=O)Nc1ccc(N2CCCCCC2)cc1	n	19µM	u	n	n
Cc1ccc(-c2csc(NC(=O)CN3CCC(C(N)=O)CC3)n2)cc1	n	u	x	n	n
O=c1oc2ccccc2c(NCc2cccc(F)c2)c1[N+](=O)[O-]	n	n	n	n	n
O=C(COn1nnc2ccc(S(=O)(=O)N3CCOCC3)cc21)Nc1c(F)c(F)c(F)c(F)c1F	n	n	n	n	n
N#C/C(=C\c1ccc(Cl)cc1)c1nc(-c2cc3ccccc3oc2=O)cs1	x	n	n	x	x
Cc1ccc(C(=O)N(C)c2ccc(OCC(=O)N3c4ccc(C)cc4C4CN(C)CCC43)cc2)cc1 (configuration not stated)	u	3µM	11µM	n	u
Cc1nc(SCC(=O)N(C)C2(C#N)CCCCC2)c2ccccc2n1	n	23.9µM	x	n	n
COc1ccc(NC(=O)CSc2nnc(-c3ccccc3C)n2C)cc1	n	n	n	n	n
O=C(N/N=C/c1c[nH]c2ccccc12)c1ccn(Cc2ccc(Cl)cc2Cl)n1	n	u	n	n	n
Cc1ccc(NC(=O)C2CCCN(C(=O)c3ccc(Cl)cc3)C2)cc1C (configuration not stated)	u	27µM	n	n	n
O=C(Nc1ccc([N+](=O)[O-])cc1)C(Cc1ccccc1)N1C(=O)c2cccc3cccc(c23)C1=O (configuration not stated)	n	n	n	n	n
CN1C(=O)/C(=C\C(=O)c2cccs2)c2ccccc21	n	19µM	n	n	n
CC(C)c1cc(C(=O)Nc2sc3c(c2C#N)CCC3)no1	n	n	n	n	n
Cc1ccc(NC(=O)c2ccc(Cl)c(N3C(=O)C=CC3=O)c2)cc1	n	9.53µM	n	n	n
SMILES	Rab9 prom act	FLuc modulator	SMN2 splice enh	NPC1 promoter act	ELG1 genotoxic
O=C(Nc1ccccn1)c1cccc(S(=O)(=O)N2CCc3ccccc3C2)c1	n	n	x	n	n
CCC(CC)NC(=O)/C=C/c1ccccc1Cl	n	u	u	n	n
CCn1c(-c2cc(-c3ccc(OC(C)C)cc3)nc3ccccc23)n[nH]c1=S	u	0.6µM	n	u	n
COCCn1c(COc2ccccc2)nnc1SCC(N)=O	n	n	x	n	n
Cc1cc(C)n(-c2cc(=O)n(C)c(=O)n2C)n1	n	n	n	n	n
O=C(CSc1nnc(-c2ccccn2)o1)Nc1ccccc1C(F)(F)F	u	n	x	u	u
CCCOC(=O)c1ccc(NC(=O)c2cn(CC)c3nc(C)ccc3c2=O)cc1	n	n	n	n	n
O=C(O)COc1ccc(-c2nccc(-c3ccccn3)n2)cc1	n	3.38µM	n	n	n
CC(=O)Nc1nnc(C2=COCCO2)o1	n	n	n	n	n
CCOC(=O)CCN(c1ccccc1)S(=O)(=O)c1ccc2[nH]c(=O)ccc2c1	x	n	x	x	x
CC(C)(C)c1ccc(OCC(=O)Nc2ccncc2)cc1	n	6.01µM	x	n	n
O=C(Nc1cccc(Cl)c1)c1ccc2c(c1)OCCO2	1.78µM	1.07µM	x	1.26µM	2.06µM
Cc1cc(C)c(-c2csc(NC(=O)/C=C/c3cccs3)n2)c(C)c1	n	n	n	n	n
CN(C)S(=O)(=O)Oc1ccc(C(=O)Nc2cccc(Cl)c2)cc1	u	12µM	13µM	u	u
CCN1CCN(c2ccc(NC(=O)c3ccco3)cc2Cl)CC1	u	17µM	x	u	u
CCOC(=O)C1CCN(C(=O)c2ccc3c(c2)sc2nc(-c4ccc(OCC)cc4)cn23)CC1	x	n	x	x	x
COc1ccc(N2C(=O)/C(=C/N(C)C)NC2=S)cc1	n	n	x	n	n
Cc1ccc2oc(C(=O)NCCCN3CCOCC3)c(C)c2c1	3.98µM	13.5µM	x	3.16µM	18.3µM
CC1CC(C)CN(CCCNC(=O)c2ccc(CS(=O)(=O)Cc3cccc(Cl)c3)o2)C1 (configuration not stated)	n	n	x	n	n
O=C(Nc1cccnc1)c1cc(-c2cc(Cl)ccc2O)n[nH]1	u	2.39µM	x	2.82µM	n
O=C(Nc1nnc(-c2cccs2)s1)c1cccc(F)c1	0.891µM	u	8.91µM	1.78µM	u
C=CCNc1ncnc2c1[nH]c1ccc(C)cc12	2.5µM	4.3µM	2.8µM	u	9.2µM
CCOc1ccc(C2=Nc3ccccc3C(c3ccc(N4CCOCC4)cc3)=NN2)cc1	2.8µM	u	u	u	n
FC(F)Oc1ccc(C2N=C(c3ccccc3)NO2)cc1 (configuration not stated)	1.6µM	4.8µM	x	2.8µM	u
CN(c1ccccc1)S(=O)(=O)c1nnc(NC(=O)C2CCCCC2)s1	n	0.67µM!	x	n	n
SMILES	Rab9 prom act	FLuc modulator	SMN2 splice enh	NPC1 promoter act	ELG1 genotoxic
O=c1c2c(nc3cc(-c4ccc(Cl)cc4)[nH]n13)CCS2	u	2.1µM	13µM	3.5µM	u
C#CCn1c(=NC(=O)c2ccc3c(c2)OCCO3)sc2cc(OC)c(OC)cc21	x	n	x	x	x
Cc1nc2ccc(NC(=S)NCCCO)cc2nc1C	n	n	x	n	n
CCOc1ccc(-n2nc(CO)c(C(=O)NCCCc3ccccc3)n2)cc1	x	5.4µM	n	x	x
O=C(CSc1ncc(-c2ccccc2)[nH]1)Nc1ccccc1F	n	27µM	n	n	u
COc1ccc(-n2nc(C(=O)NCC(=O)N3CCOCC3)c3ccccc3c2=O)cc1OC	n	24µM	x	n	n
CC(=O)Nc1nc(C)c(-c2csc(Nc3cccc(C(C)=O)c3)n2)s1	0.708µM	u	x	n	n
CC(C)CNC(=O)N1CCN(S(=O)(=O)c2ccc3c(ccn3C)c2)CC1	x	n	x	x	x
Cc1[nH]n(-c2nc(-c3cccc([N+](=O)[O-])c3)cs2)c(=O)c1C	u	4.78µM	12.6µM	u	n
CCN1CCC(Nc2ccnc3cc(Cl)ccc23)CC1	n	n	x	n	n
CCOc1cc([N+](=O)[O-])cc(/C=N/NC(=O)c2c(-c3ccccc3)noc2C)c1O	n	n	x	n	n
COc1cc(OC)cc(C(=O)OCC(=O)N2CCCC2)c1	n	n	x	n	n
CCOC(=O)Cc1c(C)nc2cc(-c3ccc(C)cc3)[nH]n2c1=O	n	u	u	n	u
CCCCOc1ccc(-c2nnc(-c3cc[n+](C)cc3)o2)cc1	n	n	x	n	n
